GRIN3A LBD mod: modulates the human NR3A ligand-binding domain. Tm shift relative to glycine control, % at 25 µM. 340,000 tested, 2.5% active. NR3A LBD differential scanning fluorimetry, Tm shift; 0% = protein alone, 100% = glycine-bound protein;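 active = melting temperature shift of at least 10% of the positive control shift, at one fixed dose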
AHR activator: activators of human aryl hydrocarbon receptor. P35869. AHR-responsive luciferase reporter cells, luminescence. activation, % at 5 µM. 320,000 tested, 2.5% active. AID 2796; in the data active = activation above about 47%
proKLK7 act: activators of human kallikrein-7 zymogen | P49862 | purified proKLK7, EDANS-DABCYL substrate fluorescence; 100% is mature enzyme control, 0% vehicle | activation, % at 7 µM | 370,000 tested, 0.9% active | AID 652039;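 active = activation above the mean of all tested compounds plus 3 SD, computed per campaign excluding outliers beyond control limits, cut at about 13% in these data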
Target sequence (P49862 whole entry, looked up): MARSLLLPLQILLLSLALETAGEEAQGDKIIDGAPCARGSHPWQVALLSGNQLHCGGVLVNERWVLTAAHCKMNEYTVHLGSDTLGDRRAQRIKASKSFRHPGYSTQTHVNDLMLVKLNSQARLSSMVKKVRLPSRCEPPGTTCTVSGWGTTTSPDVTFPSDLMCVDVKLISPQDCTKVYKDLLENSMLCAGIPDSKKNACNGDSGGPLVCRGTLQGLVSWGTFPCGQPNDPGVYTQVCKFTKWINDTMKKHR
ADAM17 inh: inhibits human ADAM17; inhibition, % at 6.95 µM; 370,000 tested, 0.83% active; AID 720648; recombinant ADAM17, EDANS/DABCYL FRET peptide cleavage;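 active = inhibition above the mean of compounds lying between control limits plus 3 SD, set per campaign, cut at about 8.5% in these data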
rCAG binder: molecules binding r(CAG) RNA repeats. r(CAG) RNA repeat, TO-PRO-1 dye displacement fluorescence. inhibition, % at 3 µM. 370,000 tested, 1.3% active. AID 651821;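 active = inhibition above the plate cutoff, the mean of all test compounds on that plate plus 3 SD, cut at about 35% in these data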;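 note: higher means more dye released from RNA so lower well fluorescence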
ADAM10 inh: inhibits human ADAM10. AID 720582. recombinant ADAM10, EDANS/DABCYL FRET peptide cleavage, 3 h. 370,000 tested, 0.62% active. inhibition, % at 7 µM;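 active = inhibition above a per-campaign cutoff equal to the mean of compounds falling between control-based bounds plus 3 SD, cut at about 20% in these data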
proKLK7 act conf: confirmation of human kallikrein-7 zymogen activators; shares compounds with proKLK7 act; purified proKLK7, EDANS-DABCYL substrate fluorescence; scaled: vehicle 0, mature enzyme 100; activation, % at 7 µM; 3,200 tested, 68% active;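 active = activation, as change over the incubation, above the mean of all tested compounds plus 3 SD, cut at about 13% in these data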
EDANS-DABCYL int: optically interferes with EDANS-DABCYL signal, flagging KLK7 hits. EDANS-DABCYL substrate fluorescence interference, no enzyme, 4 h; solvent 0%, active enzyme control 100%. activation, % at 7 µM. 3,200 tested, 80% active. shares compounds with proKLK7 act;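 active = activation above the all-compound mean plus 3 SD, ignoring values outside control-based bounds, cut at about 4.8% in these data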;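 note: value is the 4 h activation minus the activation read at time zero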
EDANS interf: counter-screen for kallikrein-7 activators: EDANS-DABCYL interference, dose response; EC50, µM; AID 720493; shares compounds with proKLK7 act; 250 tested, 20% active; EDANS-DABCYL peptide fluorescence interference, no enzyme;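 active = compounds that raise the fluorescence signal in this interference counterscreen, with EC50 at or below 10 µM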;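 note: intact quenched peptide substrate alone read at 355 nm excitation and 520 nm emission; signal is fluorescence gain from T0 to T4 after four hours at room temperature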
Large screens that a line does not name were inactive (follow-up assays come after a bar, where shown). Rows were chosen to be rich in hits. Some 7% of all compounds tested hit in one or more screens of this group.

CCOC(=O)c1cccnc1SCc1cc(=O)n2ccccc2n1	none
CCOC(=O)c1ccc(NC(=S)NC(=O)c2nn(CC)cc2Br)cc1	none
Cc1cccc(-n2c(O)c(C=Nc3ccccc3O)c3ccccc3c2=O)n1	proKLK7 act 17.8 | proKLK7 act conf inactive | EDANS-DABCYL int 9.4
O=C(O)c1c2c(nc3ccccc13)/C(=C/c1ccc(O)cc1)CC2	proKLK7 act 28.2 | proKLK7 act conf 68.2 | EDANS-DABCYL int 70.2
COC(=O)c1ccc(-c2nc3cc(N)ccc3o2)cc1	none
COc1ccc(CC(=O)Nc2ccc(-c3cn4ccccc4n3)cc2)cc1OC	proKLK7 act 32.6 | proKLK7 act conf inactive | EDANS-DABCYL int inactive
COc1ccc(CCNC(=O)c2sc(=S)n(C)c2N)cc1	proKLK7 act 15.0 | proKLK7 act conf 14.7 | EDANS-DABCYL int 13.1
C[C@@H]1C(c2ccccc2)=NN(c2ccccc2)[C@H]1C(=O)N1CCOC1=O	proKLK7 act 243.3 (no result: AHR activator) | proKLK7 act conf 222.9 | EDANS-DABCYL int 217.4
COc1cc(/C=C2\SC(=S)N(CCC(=O)Nc3ccccc3)C2=O)cc(OC)c1OC	none
c1ccc(Nc2nc3ccccc3n3nnnc23)cc1	proKLK7 act 19.5 | proKLK7 act conf inactive | EDANS-DABCYL int 46.2
CC(=O)Nc1ccc2c(COC(=O)[C@H](C)N3C(=O)C4CCCCC4C3=O)cc(=O)oc2c1 (stereo not given in full)	proKLK7 act 23.9 | proKLK7 act conf inactive | EDANS-DABCYL int 4.7
Cc1sc(-c2ccncc2)nc1OC(=O)c1ccccc1	proKLK7 act 19.1 | proKLK7 act conf 33.8 | EDANS-DABCYL int 28.9
Cc1ccc2[nH]c(O)c(N=Nc3ccccc3[N+](=O)[O-])c2c1	none (no result: AHR activator)
Fc1ccc(-c2cc(-c3nnc4sc(-c5cccs5)nn34)[nH]n2)cc1	none (no result: GRIN3A LBD mod, AHR activator)
CCc1ccc(-n2c(SCC(=O)Nc3ccc(C(=O)O)cc3)nnc2-c2ccncc2)cc1	none
CCNc1ccccc(C(=O)/C=C/c2ccc3c(c2)OCO3)c1=O	none
CC(=O)Nc1cc2c(cc1Cl)-c1ccc(F)cc1C2O (stereo not given)	none (no result: AHR activator)
CC1CN(C2=Nc3cccc4cccc2c34)CC(C)O1 (stereo not given)	proKLK7 act 44.0 | proKLK7 act conf inactive | EDANS-DABCYL int 5.7
COC(=O)[C@@]12CCCCC3=C1N(CCC3)C(=O)[C@H]2CC(=O)NCc1cccc(C(F)(F)F)c1	none (no result: GRIN3A LBD mod, AHR activator)
Cc1ccc(-c2nc(C3CCCN(S(=O)(=O)c4ccccc4)C3)no2)cc1 (stereo not given)	none (no result: GRIN3A LBD mod, AHR activator)
Cc1c(C(=O)OCC(=O)NCc2ccco2)cccc1[N+](=O)[O-]	none
COc1ccc(/C(N)=N/OC(=O)Cc2cccs2)cc1OC	none
Cc1ccc2nc(NCC(N)=O)nc(-c3ccccc3)c2c1	proKLK7 act 29.9 | proKLK7 act conf 22.0 | EDANS-DABCYL int 33.6
Cc1ccc(NC(=O)CSC(C)C(=O)OCc2cc(=O)oc3cc(O)ccc23)cc1 (stereo not given)	proKLK7 act 241.2 (no result: GRIN3A LBD mod, AHR activator) | proKLK7 act conf 314.3 | EDANS-DABCYL int 275.5
CC(=O)N1CCN(C2=Nc3cccc4cccc2c34)CC1	proKLK7 act 59.8 | proKLK7 act conf 21.8 | EDANS-DABCYL int 18.6 | EDANS interf inactive
Cc1cccc(-n2c(O)c(C=Nc3ccc(O)cc3)c3ccccc3c2=O)n1	proKLK7 act 17.8 | proKLK7 act conf 22.8 | EDANS-DABCYL int 23.2
CCOC(=O)c1c(NC(C)=O)sc2c(OCC(O)CNC(C)(C)C)c(Br)ccc12 (stereo not given)	none
Cc1cc(=O)oc2cc(OC(=O)c3nn(C(C)C)c(=O)c4ccccc34)ccc12	proKLK7 act 45.7 | proKLK7 act conf 69.8 | EDANS-DABCYL int 79.0

Bioassay records: PubChem BioAssay, several laboratories
